Each structure is given as a SMILES string. A number with no mark means an inactive call.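 The calls were made as follows: active = binding inhibited by at least 50%, or stimulated by at least 50%, shown as inhibition of -50% or lower; inactive = the rest.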

The experiment relates to Potassium Channel KATP. Kind of experiment: radioligand displacement at 30 receptors – biochemical, Panlabs HitProfilingScreen, selectivity assay for AVPR1a antagonist project, profiling panel (AID 743088). Conditions: 30 targets, at 10 µM, hits give high values.

As to `O=C(C1CCN(c2ccc(Cl)cn2)CC1)N(CC1CC1)c1ccc(Cl)cc1`, the inhibition of binding was 19%.

For the origin of these results see PubChem BioAssay AID743088 (The Scripps Research Institute Molecular Screening Center, 2013).
